Bioassay records from PubChem.
FBW7 act: FBW7 E3 ligase activators, primary screen, biochemical, AlphaScreen, human | F-box/WD repeat-containing protein 7 (Homo sapiens), Q969H0 | AlphaScreen FBW7–phospho-cyclin E peptide binding, activator screen | normalized activity (activation), % at 26.1 µM | 650,000 tested, 0.13% active | AID 1259310, 2017; in the data active = normalized activity above about 1.9%;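 also: purified mutant Fbw7 with reduced substrate affinity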
TEAD-YAP block: TEAD-YAP interaction inhibition, primary screen, TEAD-YAP interaction inhibitor project, luminescence, HEK-TIYL cells | 640,000 tested, 1.4% active | inhibition, % at 9.12 µM | TEAD-Gal4/YAP UAS-luciferase luminescence | AID 1259422, 2018; in the data active = inhibition above about 32%
GPR151 activ: activators of human GPR151, primary screen, cell-based, PathHunter beta-arrestin, luminescence; PathHunter beta-arrestin GPR151 cells; activation, % at 11.2 µM; 650,000 tested, 1% active; AID 1508602, 2020; in the data active = activation above about 4.9%
MITF inh: MITF inhibitors, primary screen, biochemical, AlphaScreen, human | AID 1259374, 2018 | AlphaScreen MITF homodimerization, bead proximity signal | 650,000 tested, 0.91% active | inhibition, % at 2.6 µM | Microphthalmia-associated transcription factor (Homo sapiens), O75030; in the data active = inhibition above about 50%
GPR151 confirm: GPR151 activators, triplicate retest, confirmation, cell-based, PathHunter beta-arrestin, luminescence | shares compounds with GPR151 activ | GPR151 PathHunter beta-arrestin cells, 90 min; % of EA-reagent control over plate median | activation, % at 11.2 µM | 6,700 tested, under 10 active;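 active = mean percent activation across replicates above the confirmation screen cutoff of 4.91%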
GPR119 counter: GPR119 activators in beta-arrestin cells, counter-screen for GPR151 activator project, cell-based, PathHunter beta-arrestin, luminescence, triplicate; shares compounds with GPR151 activ; 90 min; 0 = compound-well median, 100 = enzyme-acceptor control; activation, % at 11.2 µM; 6,700 tested, 0.3% active; AID 1508611, 2020;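 active = mean percent activation in the counterscreen above 29.09%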;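 also: counterscreen on off-target GPR119 to flag nonselective hits from the GPR151 activator screen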
Numbers stand for hits; - = inactive; . = no result shown; ! = not active in a repeat. A selection: hits, their analogues and other compounds. The true share with any hit is near 3.5%.

SMILES | FBW7 act | TEAD-YAP block | GPR151 activ | MITF inh | GPR151 confirm | GPR119 counter
COCCNC(=O)[C@@H]1C[C@H](NCc2cc(C)ccc2C)CN1C1Cc2ccccc2C1 | - | - | - | - | . | .
CCc1csc2ncc(C(=O)NOC(C)C)c(=O)n12 | - | - | - | - | . | .
Cc1cc(OCC(=O)Nc2ccc3oc(-c4cccnc4)nc3c2)cc(C)c1Cl | - | - | - | - | . | .
O=S(=O)(Nc1ccccc1F)c1cccc(S(=O)(=O)c2ccccc2)c1 | - | - | 5.3 | - | - | -
CCCN(CC(=O)Nc1ccccc1C)C(=O)CCl | - | 72 | 8.4 | - | - | -
Oc1ccc(C2CNCCc3c2cc(O)c(O)c3Cl)cc1 (configuration not stated) | - | - | 6.6! | - | - | -
O=c1[nH]c2ccc(S(=O)(=O)NCc3ccco3)cc2o1 | - | - | 6.0 | - | - | -
